Source: PubChem BioAssay
In the library only some 1.6% were active in any assay of this set; here they are far more common.
KCNQ2 inh: inhibitors of rat KCNQ2 potassium channel; O88943; CHO-K1 KCNQ2, FluxOR thallium flux, 20 min; stronger effect = lower value; B-score at 10 µM; hit rate 1.1% among 310,000; AID 2156;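 active = fluorescence ratio B-score at most minus 3 library SDs, with starting brightness B-score within 2 library SDs, cut at about -5.5 in these data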
KCNQ2 enhance: enhances the rat KCNQ2 potassium channel; O88943; CHO-K1 KCNQ2, FluxOR thallium flux fluorescence; stronger effect = higher value; B-score at 10 µM; hit rate 0.54% among 310,000;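 active = fluorescence ratio B-score at least 3 SD of library B-scores, with initial fluorescence B-score within 3 of them, cut at about 5.3 in these data; same plate scores as AID 2156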;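 note: B-score of peak minus minimum over baseline fluorescence ratio after K+ and Tl+ stimulus; positive B-score means potentiation of KCNQ2 with more thallium influx and brighter signal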
Kir21 conf inh: confirmation of mouse Kir2.1 potassium channel inhibitors; shares compounds with KCNQ2 enhance; Kir2.1-expressing cells, FluxOR thallium flux fluorescence; stronger effect = lower value; Tl flux remaining, % of negative control (stronger effect = lower value), % at 10 µM; hit rate 41% among 2,300;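 active = Primary-screen hit whose thallium flux fell at least 3 control SD below untreated wells in both duplicates, with normal baseline fluorescence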
Target sequence (P35561 whole entry, looked up): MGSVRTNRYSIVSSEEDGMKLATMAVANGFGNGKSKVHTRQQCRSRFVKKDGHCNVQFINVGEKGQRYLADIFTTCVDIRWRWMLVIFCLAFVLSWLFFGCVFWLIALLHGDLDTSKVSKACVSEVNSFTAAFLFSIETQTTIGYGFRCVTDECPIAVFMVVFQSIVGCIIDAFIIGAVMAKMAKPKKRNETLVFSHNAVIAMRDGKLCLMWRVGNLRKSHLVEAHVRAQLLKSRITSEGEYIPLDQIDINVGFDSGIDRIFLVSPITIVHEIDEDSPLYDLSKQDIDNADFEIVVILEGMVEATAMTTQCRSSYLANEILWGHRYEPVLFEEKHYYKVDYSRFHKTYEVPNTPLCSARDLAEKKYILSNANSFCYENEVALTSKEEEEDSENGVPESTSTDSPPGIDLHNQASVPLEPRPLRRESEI
HEK293 ctr: alters thallium flux in parental HEK293 cells, Kir2.1 counter-screen | shares compounds with KCNQ2 enhance | FluxOR thallium flux fluorescence; 0% = unstimulated blank wells | FluxOR signal as % of negative control (100 = no effect), % at 10 µM | hit rate 19% among 2,300;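 active = dye signal at least 3 control SD above or below untreated wells in both duplicates, raw fluorescence within 3, either direction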;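 note: percent is based on the flux ratio of peak minus minimum fluorescence over baseline F0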
CHO-K1 ctr: parental CHO-K1 activity in KCNQ2 potentiator counter-screen; hit rate 43% among 1,200; parental CHO-K1 cells, FluxOR thallium flux fluorescence; zero = vehicle mean+3SD, 100% = vehicle-minus-blank window; AID 2282; activity increase over 3SD of controls, % at 10 µM; shares compounds with KCNQ2 enhance;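 active = signal rise of at least 3 SD above the untreated control mean, in both duplicate wells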;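 note: counter screen of KCNQ2 potentiator hits so any rise reflects channel-independent effects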
KCNQ1 sel pot: tests whether KCNQ2 potentiators also act on human KCNQ1; AID 2283; activation over 3SD threshold, % at 10 µM; CHO KCNQ1 stable, FluxOR thallium flux fluorescence; beyond 3SD, as % of vehicle-control signal; hit rate 28% among 1,200; shares compounds with KCNQ2 enhance;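 active = fluorescence ratio rise of at least 3 SD of vehicle wells above their mean, in both replicate wells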
KCNQ2 pot conf: rat KCNQ2 channel potentiator confirmation | shares compounds with KCNQ2 enhance | CHO-KCNQ2 cells, FluxOR thallium flux fluorescence | potentiation, less the hit threshold, % at 10 µM | hit rate 68% among 1,200;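 active = fluorescence ratio rising 3 SD or more over the vehicle control mean in both replicates, plus primary screen hit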;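 note: peak minus minimum thallium fluorescence divided by baseline after K/Tl stimulus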
Kir21 spec: mouse Kir2.1 off-target activity of KCNQ2 potentiators; shares compounds with KCNQ2 enhance; HEK293 Kir2.1, FluxOR thallium flux fluorescence; activity over 3SD threshold, % at 10 µM; hit rate 2% among 1,200; AID 2345;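 active = fluorescence ratio rise of at least 3 SD above the vehicle-control mean, seen in both replicates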
KCNQ2 W236L pot: potentiates the retigabine-insensitive rat KCNQ2 W236L mutant channel; AID 2558; shares compounds with KCNQ2 enhance; hit rate 10% among 940; current increase over 3SD of negative controls (%), stronger effect = higher value, % at 25 µM; CHO KCNQ2-W236L, automated patch clamp current;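 active = current increase at least 3 SD of the untreated controls above them in both duplicate recordings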
Numbers stand for hits; n = inactive; x = no result shown.

SMILES	KCNQ2 inh	KCNQ2 enhance	Kir21 conf inh	HEK293 ctr	others
CC(C)(C)c1cc(C(=O)NNC(=O)c2ccc(Cl)cc2)no1	n	9.1	n	266%	CHO-K1 ctr=1.4;KCNQ1 sel pot=88;KCNQ2 pot conf=5.3;Kir21 spec=n;KCNQ2 W236L pot=n
Cc1cccc(N(CC(=O)N2CCc3ccccc3C2)S(C)(=O)=O)c1C	n	x	x	x
COc1ccc(NC(=O)C(=O)NNC(=O)COc2ccc(OC)cc2)cc1	n	n	x	x
O=C(Nc1ccc(C(=O)N2CCCCC2)cc1)c1ccc([N+](=O)[O-])cc1	n	n	x	x
O=C(Nc1cccc(OC(F)(F)F)c1)c1ccc(Br)o1	n	10.9	n	n	CHO-K1 ctr=11.5;KCNQ1 sel pot=n;KCNQ2 pot conf=n;Kir21 spec=n;KCNQ2 W236L pot=22.4%
Cc1ccc(C(OCC(O)CNCc2ccc(F)cc2)c2ccccc2)cc1 (stereo not given)	n	x	33.5%	n
CCC(C)c1ccc(NC(=O)c2ccco2)cc1 (stereo not given)	n	12	n	n	CHO-K1 ctr=26;KCNQ1 sel pot=n;KCNQ2 pot conf=38;Kir21 spec=n;KCNQ2 W236L pot=n
CCCOc1ccc(CC(=O)N/N=C\c2ccc(F)cc2)cc1	n	n	x	x
O=C(NNC(=O)c1ccccc1F)c1cccc(-n2cccc2)c1	n	n	x	x
CC1=NN(C(=O)c2ccccc2C)C(O)(c2ccc(Cl)cc2)C1 (stereo not given)	n	11	n	n	CHO-K1 ctr=22;KCNQ1 sel pot=n;KCNQ2 pot conf=n;Kir21 spec=n
Cc1ccc(Cl)cc1N1CCN(C(=O)c2ccc(CN3CCOCC3)cc2)CC1	n	n	x	x
CCN(CC)C(=O)C1(P(=O)(c2ccccc2)c2ccccc2)CCC1	n	x	x	x
Cc1cc(-n2c(C)cc(C(=O)CCl)c2C)no1	n	n	x	x
Cc1ccc(O)c(Nc2nc(-c3ccccc3)nc3ccccc23)c1	n	n	x	x
Cc1nc2sc3c(c2c(=O)n1NC(=O)CCBr)CCCC3	n	6.61	n	n	CHO-K1 ctr=n;KCNQ1 sel pot=n;KCNQ2 pot conf=11.3;Kir21 spec=n;KCNQ2 W236L pot=n
O=C(COc1ccc(Br)cc1Cl)NC1CCN(Cc2ccccc2)CC1	n	x	21.0%	n
O=c1ccc(-c2ccc(S(=O)(=O)N3CCN(c4cccc(Cl)c4)CC3)o2)n[nH]1	n	n	x	x
COc1ccccc1C(=O)Nc1ccnn1C1CCN(Cc2cnn(C)c2C)CC1	n	n	x	x
COc1ccc(Nc2nc(-c3cccs3)nc3ccccc23)cc1S(=O)(=O)N1CCOCC1	n	x	x	x
Cc1ccc(S(=O)(=O)Nc2cc(Cl)c(O)cc2C)cc1	n	x	x	x
CCCNC(=O)[C@@H]1CCCN1C(=O)[C@@H]1Cc2ccccc2CN1	n	x	x	x
O=C(Cc1ccc(-n2cnnn2)cc1)NC12CC3CC(CC(C3)C1)C2	n	6.18	n	n	CHO-K1 ctr=83.0;KCNQ1 sel pot=n;KCNQ2 pot conf=3.4;Kir21 spec=n;KCNQ2 W236L pot=n
O=C(C(=O)N1CCN(c2ccccc2)CC1)c1cn(CC(=O)N2CCCCCC2)c2ccccc12	n	n	x	x
COc1ccc(NC(=O)C(=O)NNC(=O)COc2ccc(Cl)cc2)c(OC)c1	n	10	n	318%	CHO-K1 ctr=0.6;KCNQ1 sel pot=n;KCNQ2 pot conf=21;Kir21 spec=n;KCNQ2 W236L pot=n
Cc1cc(C)c2nc(C)cc(N/N=C/c3ccc(O)cc3)c2c1	-8.1	n	n	n
SMILES	KCNQ2 inh	KCNQ2 enhance	Kir21 conf inh	HEK293 ctr	others
COc1cc(NC(=O)c2ccccc2)cc(OC)c1	n	17	n	n	CHO-K1 ctr=n;KCNQ1 sel pot=n;KCNQ2 pot conf=30;Kir21 spec=n;KCNQ2 W236L pot=n
O=C(Nc1n[nH]c(=S)s1)c1ccc2ccccc2c1	n	6.45	n	222.5%	CHO-K1 ctr=n;KCNQ1 sel pot=16.4;KCNQ2 pot conf=8.2;Kir21 spec=n;KCNQ2 W236L pot=17.7%
O=C(c1cc(-c2ccc(Cl)cc2)nc2ccccc12)N1CCOCC1	n	x	x	x
Cc1ccc(C2CC2C(=O)NNC(=S)Nc2cccc(C)c2)cc1 (stereo not given)	n	9.2	n	n	CHO-K1 ctr=n;KCNQ1 sel pot=n;KCNQ2 pot conf=64;Kir21 spec=n;KCNQ2 W236L pot=n
CNCCCCOc1ccccc1Cc1ccccc1	n	x	28.5%	n
Cc1ccc(-n2nc3c(=O)n(CC(=O)NCCC4=CCCCC4)nc(C)c3c2C)cc1	n	n	x	x
COc1ccc(C(=O)Nc2cccc(C)c2)cc1S(=O)(=O)N1CCOCC1	n	n	x	x
COc1ccc(C(CNC(=O)COc2ccc(C)c(C)c2)N2CCCCC2)cc1 (stereo not given)	n	x	x	x
CCc1ccc(C(C(=O)NCc2ccc(OC)cc2)N(CCOC)C(=O)Cc2cccs2)cc1 (stereo not given)	n	x	x	x
Cc1cccc(/C=N/n2c(C3CCCCC3)n[nH]c2=S)c1	n	x	x	x
N#C/C(=C\c1cccs1)C(=O)Nc1nccs1	n	x	x	x
CC(=O)NNC(=O)c1[nH]c2ccc(Br)cc2c1-c1ccccc1	n	n	x	x
Cc1c(-c2ccccc2)sc2nc[nH]c(=S)c12	n	10.1	n	n	CHO-K1 ctr=n;KCNQ1 sel pot=n;KCNQ2 pot conf=6.5;Kir21 spec=n;KCNQ2 W236L pot=n
CCC(=O)N1CCN=C1SCc1cccc(C(F)(F)F)c1	n	n	x	x
NC(=O)c1cccc(N=Cc2cc(Cl)cc(Cl)c2O)c1	n	13.2	n	n	CHO-K1 ctr=4.4;KCNQ1 sel pot=30.6;KCNQ2 pot conf=22.0;Kir21 spec=n;KCNQ2 W236L pot=n
COc1ccc(N2CCN(CCCNC(=O)C(=O)c3c[nH]c4ccccc34)CC2)cc1	n	x	x	x
COc1ncccc1C(=O)N1CCCC(N2CCN(c3cccc(Cl)c3)CC2)C1 (stereo not given)	n	n	x	x
O=[N+]([O-])c1ccc(S(=O)(=O)N2CCSC2c2ccco2)cc1 (stereo not given)	n	x	x	x
Cc1ccn(C(=O)c2ccc(NC(=O)CC(C)C)cc2)n1	n	n	x	x
OCc1ccccc1OCCOc1ccc(Cl)c2cccnc12	n	x	x	x
O=C(c1ccco1)N(CCC(c1ccccc1)c1ccco1)Cc1ccco1 (stereo not given)	-6.76	n	72.0%	n
C=CCn1c(SCC(=O)N(CCOC)c2c(N)n(CCCC)c(=O)[nH]c2=O)nnc1-c1ccc(Cl)cc1	n	x	x	x
O=C(Nc1ccc2c(c1)OCO2)C1CCCN1C(=O)Nc1ccccc1 (stereo not given)	n	x	x	x
Cc1nnc(SCC(=O)Nc2ccc3c(c2)OCO3)n(N)c1=O	n	x	x	x
COc1ccc(CCN(C)C(=O)c2ccc(COc3ccccc3)o2)cc1OC	n	x	56.0%	n
SMILES	KCNQ2 inh	KCNQ2 enhance	Kir21 conf inh	HEK293 ctr	others
CC(C)CCn1c(=O)c2ccccc2n2c(CN3CCOCC3)nnc12	n	n	x	x
Clc1ccc(CSc2snnc2-c2ccccc2)cc1	n	x	x	x
CCN(CC(=O)Nc1c(F)cccc1F)C(=O)C1(c2ccccc2)CC1	n	x	x	x
Cc1ccc(C(=O)N2CCN(Cc3ccc4c(c3)OCO4)CC2)o1	n	n	x	x
CC1(C)CCc2cc(-c3ccn(S(=O)(=O)c4ccccc4Cl)n3)ccc2O1	n	18.6	n	n	CHO-K1 ctr=4.6;KCNQ1 sel pot=n;KCNQ2 pot conf=39.2;Kir21 spec=n;KCNQ2 W236L pot=3.0%
CCOC(=O)C1CCN(C(=O)C2CCN(S(=O)(=O)N3CCC4(CC3)OCCO4)CC2)CC1	n	n	x	x
Cc1cc(=O)n2nc(N3CCCC(C(=O)NCc4ccccc4C)C3)sc2n1 (stereo not given)	n	x	x	x
CC1(C)CC(=O)C(C(C2=C(O)CC(C)(C)CC2=O)c2ccco2)C(=O)C1 (stereo not given)	n	5.4	n	n	CHO-K1 ctr=135;KCNQ1 sel pot=n;KCNQ2 pot conf=42;Kir21 spec=n;KCNQ2 W236L pot=n
c1ccc(-c2nccc3ccccc23)cc1	n	n	x	x
CN(CC(=O)Nc1cccc(F)c1)C(=O)c1ccccc1OCCOc1ccccc1	n	x	x	x
